Compound activity: PubChem, National Center for Advancing Translational Sciences (NCATS)
Giardia FBPA inh: blocks Giardia fructose-bisphosphate aldolase activity; purified Giardia FBPA; Potency, µM (titrated, usually from 59.6 µM), inactives show at the top dose activity, negative = inhibition, most hits filed as inhibitors; 290,000 tested, 0.71% active; AID 2451; also: potency is read from the fitted curve at half-maximal effect; % is scaled to controls: 0 for no effect and ±100 for the full control effect; nearly all actives have a fitted effect of over 55% in size
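Giardia FBPA (40 nM reagent) was preincubated 10 min at RT with compound (up to 57.5 uM final), then substrate plus GAPDH/TPI/NAD/arsenate coupling system with diaphorase/resazurin was added; resorufin fluorescence (525/598 nm) was read after 20 min.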
Shiga toxin inh: inhibitors of Shiga toxin in Vero cells; Vero cells, Shiga toxin protein synthesis inhibition reporter; inhibition, % at 38.7 µM; 290,000 tested, 9.2% active; AID 2315; in the data active = inhibition mostly above about 28%, no sharp cut-off; inactive = mostly below about 43%; also: 0% is about no effect
RE007 growth inh: less growth of the S. pombe RE007 Vpr strain. S. pombe RE007 Vpr strain, BacTiter-Glo ATP luminescence, 24 h. Potency, µM (highest dose often 92.2 µM), for inactives: at the highest dose activity change, negative = less growth, most hits filed as inhibitors. 360,000 tested, 0.21% active. AID 651644; active = well fitted falling curve with a large enough effect; inconclusive = small, poorly fitted or top-dose-only effect; inactive = no such curve, though single readings can be large or run the other way; also: potency is read from the fitted curve at half-maximal effect; % is scaled to controls: 0 for no effect and ±100 for the full control effect; nearly all actives have a fitted effect of over 50% in size
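Fission yeast RE007 carrying one integrated HIV-1 vpr copy, seeded at OD 0.01 in PMG+AL medium with 23 nL pinned compound. Grown 24 h at 30 degrees; viability read by BacTiter-Glo luminescence after 5 min.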
TbPYK inhibitor: inhibitors of Trypanosoma brucei pyruvate kinase | Potency, µM (titrated, usually from 76.8 µM), for inactives: top-dose activity, negative = inhibition, actives largely listed as inhibitors | TbPYK enzyme, Kinase-Glo Plus ATP luminescence, 45 min | 410,000 tested, 0.12% active | AID 624173; also: potency is read from the fitted curve at half-maximal effect; % is scaled to controls: 0 for no effect and ±100 for the full control effect; nearly all actives have a fitted effect of over 50% in size
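Activity of T. brucei pyruvate kinase was followed by Kinase-Glo Plus luminescence after the enzyme reacted 45 min at room temperature with 130 uM ADP (final) and substrate. Test compounds were added before ADP at multiple concentrations.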
LmPK inhibitor: LmPK (Leishmania mexicana) enzyme inhibition. Q27686. purified LmPK, Kinase-Glo ATP luminescence, 1 h. Potency, µM (doses to about 57.5 µM), without a hit: at the top dose activity change, negative = inhibition, usual class: inhibitors. 290,000 tested, 0.37% active; also: potency is read from the fitted curve at half-maximal effect; % is scaled to controls: 0 for no effect and ±100 for the full control effect
Target sequence (Q27686 whole entry, looked up): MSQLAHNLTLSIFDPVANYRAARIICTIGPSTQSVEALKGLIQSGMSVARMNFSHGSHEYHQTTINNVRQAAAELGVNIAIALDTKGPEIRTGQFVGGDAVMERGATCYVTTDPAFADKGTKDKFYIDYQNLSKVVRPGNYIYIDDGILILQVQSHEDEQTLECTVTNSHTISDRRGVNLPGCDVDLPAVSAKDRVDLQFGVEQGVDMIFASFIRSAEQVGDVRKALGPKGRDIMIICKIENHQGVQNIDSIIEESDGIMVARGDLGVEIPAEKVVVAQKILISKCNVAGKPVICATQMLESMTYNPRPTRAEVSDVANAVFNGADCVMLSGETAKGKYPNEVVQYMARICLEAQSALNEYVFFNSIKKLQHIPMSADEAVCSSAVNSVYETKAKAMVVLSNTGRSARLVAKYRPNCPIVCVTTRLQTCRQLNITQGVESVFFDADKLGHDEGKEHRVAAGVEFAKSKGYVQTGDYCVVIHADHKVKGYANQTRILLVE
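Pyruvate kinase activity monitored as ATP production (luciferase luminescence). Conditions: 0.1 nM enzyme, 0.5 mM PEP, 0.1 mM ADP, 1 h, RT; normalized against uninhibited and no-enzyme wells.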
Cycloheximide cs: affects cycloheximide protein synthesis inhibition readout, counter-screen; cell reporter, cycloheximide protein synthesis inhibition counterscreen; max response, %; 300,000 tested, 12% active; AID 2314; in the data active = max response mostly above about 13%, no sharp cut-off; inactive = mostly below about 14%; also: read at 38.3 µM for the half of the compounds with a filed dose; 0% is about no effect
An asterisk follows results filed as active; u = inconclusive; x = no result shown; [ ] = another dose, or the depositor's remark. This is one part of a sample in which hits are shown more often than they occur. Unless noted, calls follow the shape of the dose curve; as a rule, active = well fitted curve in the direction sought with a large enough effect; inconclusive = small, poorly fitted or top-dose-only effect, or another doubt; inactive = no such curve, though single readings can be large; an effect the other way counts as inactive or inconclusive.

SMILES	Giardia FBPA inh	Shiga toxin inh	RE007 growth inh	TbPYK inhibitor	LmPK inhibitor	Cycloheximide cs
CN(Cc1ccccc1)C(=O)c1cc(-c2ccc(Br)cc2)on1	-1%	69*	6%	-6%	4%	21*
CCOC(=O)c1c(NC(=O)COc2ccc(Cl)cc2C)sc(C(C)=O)c1C	x	x	x	-14%	x	x
O=C(CN1C(=O)S/C(=C\C=C\c2ccccc2)C1=O)Nc1ccccc1C(=O)O	6%	-6	6%	-10%	1%	-2
O=C(CSc1nc2[nH]ncc2c(=O)[nH]1)NCc1ccccc1	-3%	-5	-8%	5%	1%	1
COc1ccc(C(=O)c2cc3c(cc2[N+](=O)[O-])OCCO3)cc1	2%	21	-9%	-7%	7%	9
COCC(=O)Nc1nc(-c2ccc(-c3ccccc3)cc2)cs1	-6%	81*	1%	0%	-2%	65*
c1ccc(-c2nc3cc4ccccc4cc3[nH]2)nc1	-21%	7	u	-19%	16µM*	1
COc1ccc(-c2[nH]c3c(c2-c2c(-n4cccc4)n(C)c(=O)[nH]c2=O)c(=O)[nH]c(=O)n3C)cc1F	x	x	x	-15%	x	x
CCC(Sc1nc2cc3c(cc2c(=O)n1CCCCCC(=O)NCc1ccc2c(c1)OCO2)OCO3)C(=O)NCCCOC (centres undefined)	x	x	x	2%	x	x
CCCCC1CCC(CCCC(C)CCC(=O)O)CC1 (centres undefined)	x	x	x	1%	x	x
Fc1ccc(COc2ccc(-c3nnco3)cc2)c(Cl)c1	7%	84*	-7%	2%	-5%	30*
COc1ccc2nc(-n3c(C)ccc3C)sc2c1	-5%	77*	-2%	2%	0%	22*
COc1ccc(C(=O)NC2=NCCS2)cc1	-7%	68*	-4%	-1%	-23%	73*
CO[C@H]1COC(=O)[C@@H](CCSC)NC(=O)C/C=C\[C@@H](C)[C@H](OC)COC(=O)[C@@H](OCc2ccccc2)/C=C\[C@@H]1C	0%[12.9 µM]	x	x	x	x	x
CC(C)c1nn2c(=O)cc(COC(=O)c3ccc(NC(=O)c4cccs4)cc3)nc2s1	x	x	x	2%	x	x
COC(=O)c1ccc(NC(=O)NC2CCCCC2)cc1	3%	110*	7%	-4%	-4%	41*
c1ccc(CN=C2NN=C(c3ccccc3)CS2)cc1	2%	62	-10%	-12%	-13%	55*
Cc1ccc(C(=O)Nc2nccc(-c3cccs3)n2)cc1	-11%	19	-6%	6%	0%	28*
COCCNc1nc(-c2cc(C)c(C)cc2C)cs1	-11%	73*	-18%	4%	1%	20*
COc1ccc(OCc2cc(C(=O)N(C)CC3CCCCO3)no2)c(Cl)c1 (centres undefined)	0%	79*	-17%	-6%	0%	48*
Cc1cccc(C)c1NC(=O)CNC(=O)Cc1ccccc1[N+](=O)[O-]	4%	-10	7%	-7%	-2%	-2
COC1C=CO[C@@]2(C)Oc3c(C)c(O)c4c(O)c(c(C=NN5CCN(C)CC5)c(O)c4c3C2=O)NC(=O)/C(C)=C\C=CC(C)C(O)[C@@H](C)C(O)C(C)[C@H](OC(C)=O)C1C (some centres undefined)	u	x	x	-10%	x	x
CCCC(=O)OCC(=O)Nc1ccc(N=Nc2ccccc2)cc1	5%	84*	-1%	3%	1%	62*
